The text below walks through data of PubChem BioAssay.

Experiment [1] in a line: small molecules captured by biotinylated probe aFSTL3 – biochemical, small-molecule microarray, fluorescence 635/667, stem cell growth factor project, primary screen (AID 1064).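 Further: measures binding of the biotinylated anti-FSTL3 antibody to printed compounds.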 The note with it: higher = more signal.
A short description of experiment [2]: binders from COS7 lysate, DM2A8 probe, primary screen, torsin A project, cell lysate, small-molecule microarray, fluorescence 635/667 (AID 1065). The note with it: higher = more signal, COS7 lysate expressing mutant human TOR1A.
Experiment [3] can be described thus: small molecules captured by biotinylated probe aFGF2 – biochemical, small-molecule microarray, fluorescence 635/667, stem cell growth factor project, primary screen (AID 1067).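 Further: measures binding of biotinylated aFGF2 protein to printed compounds on slides; z-score merges feature fluorescence and signal-to-noise across triplicate slides.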 To be noted: higher = more signal.
A short description of experiment [4]: small molecules captured by biotinylated probe aFGF10 – biochemical, small-molecule microarray, fluorescence 635/667, stem cell growth factor project, primary screen (AID 1071).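 Further: score merges 667 nm spot intensity and signal to noise from triplicate slides.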 The note with it: higher = more signal.
The target of experiment [5] is Neurogenic locus notch homolog protein 2 (Homo sapiens) (UniProt Q04721). Description: small molecules binding Notch2 protein – biochemical, small-molecule microarray, 635 nm fluorescence, stem cell growth factors, primary screen (AID 1073). To be noted: higher = more signal.
The target in experiment [6] is Pro-neuregulin-1, membrane-bound isoform (Homo sapiens) (UniProt Q02297). The experiment can be described thus: small molecules binding neuregulin-1 protein – biochemical, small-molecule microarray, fluorescence 635/667, psychiatric disease protein project, primary screen (AID 1075).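 Further: score combines 667 nm spot fluorescence with signal to noise.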 The note with it: NRG1 binding, 635 nm fluorescence, higher = more signal.
Experiment [7] concerns Neuregulin-1 EGF-like domain. Description: small molecules binding NRG1 EGF domain – biochemical, small-molecule microarray, 635 nm fluorescence, primary screen (AID 1081).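 Further: binding of the protein to compounds printed on small-molecule microarray slides.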 The note with it: higher = more signal.
The nature of experiment [8]: FRG1 expression reporter modulators in myotubes – cell-based, C2C12 myotubes, firefly/Renilla luciferase, luminescence, FRG1 inhibition for FSHD, primary screen (AID 1084). To be noted: FRG1 promoter luciferase, higher = more signal, called active from +8 up or from −8 down.
Experiment [9] is described as follows: small molecules captured by biotinylated probe aFST – biochemical, small-molecule microarray, fluorescence 635/667, stem cell growth factor project, primary screen (AID 1086).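 Further: score merges 667 nm fluorescence with signal-to-noise of each printed compound spot.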 The note with it: higher = more signal.
A short description of experiment [10]: binders of probe aHhip on microarray, primary screen, stem cell growth factor project, biochemical, small-molecule microarray, fluorescence 635/667 (AID 1087).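 Further: score merges spot fluorescence at 667nm with spot signal to noise ratio.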 To be noted: higher = more signal.
In experiment [11] the test system is PRMT1 (protein arginine N-methyltransferase 1). The experiment can be described thus: small molecules binding arginine methyltransferase PRMT1 – biochemical, small-molecule microarray, 635 nm fluorescence, primary screen (AID 1088).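 Further: binding of Prmt1 protein to compounds spotted on small-molecule microarray slides.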 The note with it: higher = more signal.
The nature of experiment [12]: growth effects on S. cerevisiae YJM789 – YJM789 clinical isolate, OD600, 24 h, basal, primary screen (AID 1089).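 Further: growth of clinical yeast isolate S. cerevisiae YJM 789 seeded 1000 cells per well; test concentration not given here.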 To be noted: higher = more signal, called active from +8 up or from −8 down.
A short description of experiment [13]: S. pombe growth modifiers, basal conditions – strain 972, OD600, 24 h, no modulator, primary screen (AID 1090).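 Further: basal condition with compound alone and no growth modifier present; test concentration not given here.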 To be noted: S. pombe 972 growth, higher = more signal, called active from +8 up or from −8 down.
Experiment [14] is described as follows: budding yeast growth modifiers under rapamycin – strain BY4716, OD600, 96 h, primary screen (AID 1091). Further: test concentration not given here. To be noted: S. cerevisiae BY4716 + rapamycin, higher = more signal, called active from +8 up or from −8 down.
The target of experiment [15] is Torsin-1A-interacting protein 2 (Homo sapiens) (UniProt Q8NFQ8). The experiment can be described thus: small molecules binding lysate-expressed LULL1 – cell lysate, human LULL1 lysate, 635/667 nm fluorescence, primary screen (AID 1092).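 Further: probe is lysate of COS7 cells overexpressing human LULL1; score merges per-feature 667 nm fluorescence with signal-to-noise.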 To be noted: small-molecule microarray, hLULL1 lysate binding, 635 nm fluorescence; higher = more signal.
Experiment [16] can be described thus: optical density change of DRC41 E. coli – strain DRC41, OD650, 24 h, E. coli filamentation project, primary screen (AID 1093).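 Further: MC1000 strain lacking acrAB efflux and sulA so SOS filamentation is blocked; test concentration not given here.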 The note with it: E. coli DRC41 growth, higher = more signal, called active from +8 up or from −8 down.
Experiment [17] can be described thus: probe aLefty2 binding to arrayed compounds – biochemical, biotinylated probe, 635/667 nm fluorescence, primary screen (AID 1094).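 Further: score merges spot fluorescence near 667 nm with spot signal-to-noise ratio.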 The note with it: small-molecule microarray, higher = more signal.
Experiment [18] concerns Noggin (protein binding on small-molecule microarray). Description: small molecules binding Noggin protein – biochemical, 635/667 nm fluorescence, primary screen (AID 1095).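 Further: score merges 667 nm feature fluorescence with signal to noise over triplicate slides.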 To be noted: 635 nm fluorescence, higher = more signal.
For experiment [19], the target named is Neurogenic locus notch homolog protein 3 (Homo sapiens) (UniProt Q9UM47). Description: small molecules binding NOTCH3 protein – biochemical, 635/667 nm fluorescence, primary screen (AID 1096). The note with it: small-molecule microarray, 635 nm fluorescence, higher = more signal.
Experiment [20] is described as follows: probe aEGFR binding to arrayed compounds – biochemical, biotinylated probe, 635/667 nm fluorescence, primary screen (AID 1097).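 Further: probe is a biotinylated anti-EGFR antibody binding compounds printed on slides; score combines fluorescence near 667 nm and signal to noise of each spot.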 The note with it: small-molecule microarray, higher = more signal.

Each structure is given as a SMILES string. Active and inactive are the calls of the source.

Sequence of Pro-neuregulin-1, membrane-bound isoform (Homo sapiens) (Q02297 whole entry, looked up, the tested form may be a part, canonical isoform): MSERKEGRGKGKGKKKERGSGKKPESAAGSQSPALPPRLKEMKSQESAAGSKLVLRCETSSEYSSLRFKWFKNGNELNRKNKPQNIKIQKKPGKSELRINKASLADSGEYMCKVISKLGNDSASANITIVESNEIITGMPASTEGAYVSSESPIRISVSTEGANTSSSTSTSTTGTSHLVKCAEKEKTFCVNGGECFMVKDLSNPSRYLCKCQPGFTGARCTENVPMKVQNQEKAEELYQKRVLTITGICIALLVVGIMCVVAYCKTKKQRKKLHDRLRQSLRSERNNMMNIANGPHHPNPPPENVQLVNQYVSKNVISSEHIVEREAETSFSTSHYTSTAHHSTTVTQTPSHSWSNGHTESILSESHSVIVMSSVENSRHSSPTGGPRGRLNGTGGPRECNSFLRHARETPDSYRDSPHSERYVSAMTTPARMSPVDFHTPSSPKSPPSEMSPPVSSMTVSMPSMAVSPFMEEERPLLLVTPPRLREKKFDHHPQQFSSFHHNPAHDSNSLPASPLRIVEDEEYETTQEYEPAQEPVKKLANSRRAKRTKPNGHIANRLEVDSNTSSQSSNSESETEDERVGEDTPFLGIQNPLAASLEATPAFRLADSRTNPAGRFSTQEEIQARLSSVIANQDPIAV
Sequence of Neurogenic locus notch homolog protein 3 (Homo sapiens) (Q9UM47 whole entry, looked up): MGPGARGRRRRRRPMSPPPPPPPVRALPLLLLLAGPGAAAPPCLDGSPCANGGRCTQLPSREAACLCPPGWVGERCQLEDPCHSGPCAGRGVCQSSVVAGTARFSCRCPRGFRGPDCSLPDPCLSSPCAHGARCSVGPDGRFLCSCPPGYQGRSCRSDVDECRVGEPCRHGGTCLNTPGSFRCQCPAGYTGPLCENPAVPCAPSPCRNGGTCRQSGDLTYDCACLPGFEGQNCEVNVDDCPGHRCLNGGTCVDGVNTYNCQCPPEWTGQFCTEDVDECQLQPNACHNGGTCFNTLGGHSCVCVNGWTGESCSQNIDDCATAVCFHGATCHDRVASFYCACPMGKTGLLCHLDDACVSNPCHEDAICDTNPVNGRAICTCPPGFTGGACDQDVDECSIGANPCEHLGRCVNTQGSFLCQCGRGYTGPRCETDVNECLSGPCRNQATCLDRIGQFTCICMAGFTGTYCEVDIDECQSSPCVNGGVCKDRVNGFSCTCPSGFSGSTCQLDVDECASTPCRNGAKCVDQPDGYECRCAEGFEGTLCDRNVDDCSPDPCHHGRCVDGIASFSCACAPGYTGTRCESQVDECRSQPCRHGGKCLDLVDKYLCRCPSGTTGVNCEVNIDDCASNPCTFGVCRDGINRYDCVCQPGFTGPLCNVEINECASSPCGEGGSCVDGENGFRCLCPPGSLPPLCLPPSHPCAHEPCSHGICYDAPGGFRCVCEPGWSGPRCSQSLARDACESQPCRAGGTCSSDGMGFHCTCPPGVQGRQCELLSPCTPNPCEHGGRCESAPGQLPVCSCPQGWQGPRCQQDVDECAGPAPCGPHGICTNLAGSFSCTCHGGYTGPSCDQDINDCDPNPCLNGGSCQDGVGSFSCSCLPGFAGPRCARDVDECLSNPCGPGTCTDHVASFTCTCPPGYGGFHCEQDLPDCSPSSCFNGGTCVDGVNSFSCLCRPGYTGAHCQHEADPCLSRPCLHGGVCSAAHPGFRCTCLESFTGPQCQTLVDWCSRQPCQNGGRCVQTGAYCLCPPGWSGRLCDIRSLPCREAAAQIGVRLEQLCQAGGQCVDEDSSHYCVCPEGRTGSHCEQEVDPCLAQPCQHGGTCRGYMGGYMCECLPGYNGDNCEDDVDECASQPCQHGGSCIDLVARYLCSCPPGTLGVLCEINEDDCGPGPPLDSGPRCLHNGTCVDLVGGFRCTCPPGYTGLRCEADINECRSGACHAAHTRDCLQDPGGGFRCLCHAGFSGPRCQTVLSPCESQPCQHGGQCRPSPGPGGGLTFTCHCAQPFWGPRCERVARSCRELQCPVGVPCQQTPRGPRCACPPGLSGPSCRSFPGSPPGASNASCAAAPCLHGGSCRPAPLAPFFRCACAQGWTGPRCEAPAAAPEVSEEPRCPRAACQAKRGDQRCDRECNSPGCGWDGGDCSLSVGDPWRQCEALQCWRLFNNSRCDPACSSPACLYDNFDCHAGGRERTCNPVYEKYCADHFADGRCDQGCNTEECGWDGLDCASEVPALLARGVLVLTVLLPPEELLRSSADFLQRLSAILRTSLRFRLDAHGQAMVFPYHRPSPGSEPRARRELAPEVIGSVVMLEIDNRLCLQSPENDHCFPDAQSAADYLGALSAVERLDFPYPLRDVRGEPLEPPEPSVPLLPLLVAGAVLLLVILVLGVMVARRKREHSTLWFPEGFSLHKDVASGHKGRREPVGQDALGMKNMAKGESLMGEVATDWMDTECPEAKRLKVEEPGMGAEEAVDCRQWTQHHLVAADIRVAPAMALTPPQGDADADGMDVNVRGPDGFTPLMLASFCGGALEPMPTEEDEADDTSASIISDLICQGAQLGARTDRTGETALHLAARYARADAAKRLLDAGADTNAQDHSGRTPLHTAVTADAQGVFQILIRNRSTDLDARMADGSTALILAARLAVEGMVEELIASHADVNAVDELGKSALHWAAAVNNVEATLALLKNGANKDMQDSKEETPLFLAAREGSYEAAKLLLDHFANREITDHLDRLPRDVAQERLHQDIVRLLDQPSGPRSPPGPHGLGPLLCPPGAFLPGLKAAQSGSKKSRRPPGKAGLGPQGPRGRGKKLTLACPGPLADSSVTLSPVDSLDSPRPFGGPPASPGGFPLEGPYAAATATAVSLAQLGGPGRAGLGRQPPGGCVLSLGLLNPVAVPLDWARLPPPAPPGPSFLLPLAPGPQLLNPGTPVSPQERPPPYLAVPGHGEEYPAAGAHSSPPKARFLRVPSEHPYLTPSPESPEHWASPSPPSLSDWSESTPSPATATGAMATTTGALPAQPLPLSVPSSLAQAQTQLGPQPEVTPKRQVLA
Sequence of Torsin-1A-interacting protein 2 (Homo sapiens) (Q8NFQ8 whole entry, looked up): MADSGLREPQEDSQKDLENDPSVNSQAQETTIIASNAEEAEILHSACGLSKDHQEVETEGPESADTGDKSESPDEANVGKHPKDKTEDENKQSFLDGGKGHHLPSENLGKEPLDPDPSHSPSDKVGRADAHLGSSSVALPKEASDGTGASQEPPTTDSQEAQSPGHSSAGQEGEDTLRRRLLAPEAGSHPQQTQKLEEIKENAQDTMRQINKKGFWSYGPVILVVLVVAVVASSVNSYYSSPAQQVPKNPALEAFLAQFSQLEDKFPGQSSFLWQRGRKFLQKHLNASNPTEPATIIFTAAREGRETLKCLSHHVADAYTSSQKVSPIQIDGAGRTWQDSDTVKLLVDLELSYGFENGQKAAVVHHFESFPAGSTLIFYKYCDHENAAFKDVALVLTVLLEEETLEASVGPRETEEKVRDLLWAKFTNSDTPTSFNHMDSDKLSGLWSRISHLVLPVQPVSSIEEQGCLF

Regarding `COCCOC(=O)N1C(=O)[C@@]2(c3cc(C#CC4=CCCCC4)ccc31)[C@H](c1ccccc1OCCO)N1[C@H](c3ccccc3)[C@H](c3ccccc3)OC(=O)[C@H]1[C@@H]2C(=O)N1CCCCCCC1`, the composite z-score was 0.493 in experiment [1]; 0.107 in experiment [2]; 0.0829 in experiment [3]; 0.61 in [4]; 1.1 in experiment [5]; 0.382 in experiment [6]. For the same compound, the composite z-score in experiment [7] is 1.29; in experiment [9], 0.497; in experiment [10], -0.972; in [11] it was 1.57; in [15] it was 2.9; in experiment [17] it was -0.573. In addition, the composite z-score in experiment [18] stood at 0.766; in experiment [19], 1.05; in experiment [20] it was 0.0961. Also, the z-score is -0.639 (inactive) in experiment [8]; 1.31 (inactive) in [12]; 1.59 (inactive) in experiment [13]; 3.07 (inactive) in experiment [14]; 0.0735 (inactive) in experiment [16].
On to `CN(C)CCCNC(=O)[C@@]1(C)c2ccccc2C(=O)N(Cc2ccccc2)[C@H]1c1ccc(CO)cc1`, for which the composite z-score is 1.2 in experiment [1]; -0.333 in [2]; -0.116 in experiment [3]; -0.305 in experiment [4]; -0.675 in experiment [5]; 1.62 in [6]. Besides, the composite z-score in experiment [7] was 0.562; in experiment [9] it was -0.0584; in experiment [10], -0.0074; in experiment [11], 0.988; in experiment [15], 2.82; in experiment [17], 0.151. Besides, the composite z-score is 0.0474 in experiment [18], -0.652 in experiment [19] and -0.0639 in experiment [20]. In addition, the z-score in experiment [8] was -0.839 (inactive); in [12], -0.466 (inactive); in [13], -0.505 (inactive); in experiment [14], -0.577 (inactive); in experiment [16] it was 1.16 (inactive).
Consider `O=C1C2C=CC(C(O)c3ccc(F)cc3)N(n3cnnc3)C2C(=O)N1Cc1ccccc1` (stereo not given), for which the composite z-score is 0.352 in [1]; -0.131 in experiment [2]; -0.12 in experiment [3]; -0.201 in experiment [4]; -0.0052 in [5]; 0.439 in experiment [6]. Besides, the composite z-score in experiment [7] was -0.191; in [9], 0.19; in experiment [10] it was -0.282; in experiment [11], -0.301; in experiment [15], 1.05; in experiment [17], 0.0137. The composite z-score is -0.685 in [18], -0.874 in [19] and -0.208 in experiment [20]. For the same compound, the z-score was 0.594 (inactive) in experiment [8]; 0.271 (inactive) in experiment [12]; 0.767 (inactive) in experiment [13]; -0.1 (inactive) in [14]; -0.997 (inactive) in experiment [16].
Turning to `O=C(NCC(F)(F)F)[C@@H]1c2ccccc2C(=O)N(Cc2ccc(OC(F)(F)F)cc2)[C@H]1c1ccc(CO)cc1`, the composite z-score in experiment [1] was -0.0966; in [2], 0.661; in [3], -0.0595; in [4] it was 0.41; in experiment [5], 0.8; in experiment [6], 1.33. The composite z-score in experiment [7] is 1.1; in experiment [9], 0.208; in experiment [10], -0.25; in experiment [11] it was 1.53; in experiment [15] it was 1.81; in experiment [17], -0.143. Moreover, the figures for the composite z-score in experiment [18], in experiment [19] and in experiment [20] were 0.575, 0.0891 and -0.0978, respectively. The z-score in experiment [8] is -1.76 (inactive); in experiment [12] it was -0.54 (inactive); in [13], -0.046 (inactive); in [14], -1.1 (inactive); in experiment [16], 0.583 (inactive).
Take `C=C(CCCC)/C(=C/C[C@@H](OC(=O)c1ccncc1)c1ccccc1OCCO)c1cnc2ccccc2c1`: the composite z-score in experiment [1] is -0.5; in experiment [2] it was 0.517; in experiment [3], 0.165; in experiment [4], 1.17; in [5] it was 1.33; in experiment [6], 0.611. Further, the composite z-score in experiment [7] was 1.04; in experiment [9], 0.574; in [10], 0.469; in experiment [11] it was 1.55; in [15], 1.26; in experiment [17], -0.127. Besides, the composite z-score was 1.9 in experiment [18], 1.05 in experiment [19] and -0.0028 in [20]. Further, the z-score in experiment [8] was -1.53 (inactive); in experiment [12] it was -0.868 (inactive); in [13] it was -1.2 (inactive); in experiment [14], 1.65 (inactive); in experiment [16], 0.514 (inactive).
